Measured values reported in PubChem BioAssay AID1159580 (chemical genetic matrix, 2015).
“And” between values parts separate entries of the source, which are not always exact repeats. Equal entries are not always repeated. Among all 5,500 compounds or so, about 2,000 (36%) were called active. Inconclusive results (about 18%) are left out. No stated cut-off is given here; in the data, active means normalized growth mostly below about 0.91 (no sharp cut-off); inconclusive means no clear call, values can overlap the other calls; inactive means mostly above about 0.92. The list shows a part of the results.

Test: chemical genetic growth profiling, strain panel (AID 1159580);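 further: tested at 20 µM; growth read once vehicle control cultures reached saturation at 30 °C; 1 = growth at the plate median or of vehicle wells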
Conditions: S. cerevisiae deletion strains, growth OD

Measured: normalized growth

C1N2CN3CN1CN(C2)C3
inactive: locus YAL013W, strain DEP1, stronger effect = lower value 0.975 | locus YAL021C, strain ccr4, stronger effect = lower value 0.986 | locus YAL026C, strain drs2, stronger effect = lower value 1 | locus YAL030W, strain snc1, stronger effect = lower value 0.993 | locus YBL061C, strain skt5, stronger effect = lower value 0.991 | locus YBR009C, strain hhf1, stronger effect = lower value 1.03 | locus YBR021W, strain FUR4, stronger effect = lower value 1.06 | locus YBR023C, strain chs3, stronger effect = lower value 0.984 | locus YBR171W, strain sec66, stronger effect = lower value 0.991 | locus YBR229C, strain ROT2, stronger effect = lower value 0.949 | locus YBR231C, strain swc5, stronger effect = lower value 1 | locus YBR279W, strain paf1, stronger effect = lower value 0.985 | locus YCL011C, strain gbp2, stronger effect = lower value 0.986 | locus YCL016C, strain dcc1, stronger effect = lower value 0.961 | locus YCL029C, strain bik1, stronger effect = lower value 0.977 | locus YCL061C, strain MRC1, stronger effect = lower value 0.987 | locus YCL069W, strain vba3, stronger effect = lower value 1 | locus YCR088W, strain abp1, stronger effect = lower value 0.982 | locus YDL005C, strain med2, stronger effect = lower value 0.999 | locus YDL035C, strain GPR1, stronger effect = lower value 0.989 | locus YDL040C, strain nat1, stronger effect = lower value 0.996 | locus YDL074C, strain BRE1, stronger effect = lower value 0.972 | locus YDL101C, strain DUN1, stronger effect = lower value 0.955 | locus YDL134C, strain PPH21, stronger effect = lower value 0.983 | locus YDL185W, strain tfp1, stronger effect = lower value 0.951 | locus YDL192W, strain arf1, stronger effect = lower value 0.972 | locus YDR001C, strain nth1, stronger effect = lower value 0.994 | locus YDR069C, strain doa4, stronger effect = lower value 1.03 | locus YDR101C, strain arx1, stronger effect = lower value 0.977 | locus YDR137W, strain rgp1, stronger effect = lower value 0.985 | locus YDR150W, strain NUM1, stronger effect = lower value 0.972 | locus YDR159W, strain sac3, stronger effect = lower value 1.04 | locus YDR162C, strain NBP2, stronger effect = lower value 0.954 | locus YDR195W, strain ref2 1.01 | locus YDR297W, strain sur2, stronger effect = lower value 0.986 | locus YDR318W, strain mcm21, stronger effect = lower value 0.98 | locus YDR334W, strain swr1, stronger effect = lower value 0.974 | locus YDR335W, strain msn5, stronger effect = lower value 0.997 | locus YDR388W, stronger effect = lower value 0.976 | locus YDR392W, strain spt3, stronger effect = lower value 0.923 | locus YDR502C, strain sam2, stronger effect = lower value 0.966 | locus YEL003W, strain gim4, stronger effect = lower value 1 | locus YEL037C, strain rad23, stronger effect = lower value 0.982 | locus YEL061C, strain CIN8 (second series), stronger effect = lower value 0.978 | locus YEL061C, strain CIN8, stronger effect = lower value 0.983 | locus YER015W, strain faa2, stronger effect = lower value 0.988 | locus YER016W, strain bim1, stronger effect = lower value 0.999 | locus YER110C, stronger effect = lower value 0.975 | locus YER111C, strain swi4, stronger effect = lower value 0.978 | locus YER155C, strain BEM2 (second series), stronger effect = lower value 0.991 | locus YER155C, strain BEM2, stronger effect = lower value 0.982 | locus YER167W, strain BCK2, stronger effect = lower value 0.984 | locus YFR010W, strain ubp6, stronger effect = lower value 0.988 | locus YGL078C, strain dbp3, stronger effect = lower value 0.942 | locus YGL086W, strain mad1, stronger effect = lower value 0.991 | locus YGL167C, strain pmr1, stronger effect = lower value 0.992 | locus YGL173C, strain kem1, stronger effect = lower value 0.994 | locus YGL227W, strain vid30, stronger effect = lower value 1 | locus YGL240W, strain doc1, stronger effect = lower value 0.999 | locus YGL248W, strain PDE1, stronger effect = lower value 0.973 | locus YGL253W, strain hxk2, stronger effect = lower value 0.998 | locus YGR078C, strain PAC10, stronger effect = lower value 0.973 | locus YGR135W, strain pre9, stronger effect = lower value 0.934 | locus YGR229C, strain SMI1, stronger effect = lower value 0.966 | locus YGR252W, strain gcn5, stronger effect = lower value 1.12 | locus YHR013C, strain ard1, stronger effect = lower value 0.95 | locus YHR027C, strain rpn1, stronger effect = lower value 0.99 | locus YHR030C, strain SLT2, stronger effect = lower value 0.99 and 0.968 | locus YHR079C, strain IRE1 (second series), stronger effect = lower value 0.974 | locus YHR079C, strain IRE1, stronger effect = lower value 0.929 | locus YHR094C, strain hxt1, stronger effect = lower value 0.976 | locus YHR129C, strain ARP1, stronger effect = lower value 0.978 | locus YHR142W, strain chs7, stronger effect = lower value 0.973 | locus YHR200W, strain rpn10, stronger effect = lower value 0.975 | locus YIL066C, strain RNR3, stronger effect = lower value 0.984 | locus YIL073C, strain SPO22, stronger effect = lower value 0.895 | locus YIL125W, strain kgd1, stronger effect = lower value 0.979 | locus YIR030C, strain dcg1, stronger effect = lower value 0.976 | locus YJL092W, strain hpr5, stronger effect = lower value 0.982 | locus YJL095W, strain BCK1 (second series), stronger effect = lower value 0.986 | locus YJL095W, strain BCK1, stronger effect = lower value 0.988 and 0.948 | locus YJL115W, strain asf1, stronger effect = lower value 0.985 | locus YJL129C, strain trk1, stronger effect = lower value 0.979 | locus YJL134W, strain LCB3, stronger effect = lower value 0.98 | locus YJL154C, strain vps35, stronger effect = lower value 0.991 | locus YJL164C, strain tpk1, stronger effect = lower value 0.99 | locus YJL166W, strain qcr8, stronger effect = lower value 0.964 | locus YJL168C, strain set2, stronger effect = lower value 0.985 | locus YJL187C, strain SWE1 (second series), stronger effect = lower value 0.975 | locus YJL187C, strain SWE1, stronger effect = lower value 0.988 | locus YJR043C, strain POL32, stronger effect = lower value 0.997 | locus YJR066W, strain TOR1, stronger effect = lower value 0.987
